The nature of test [1]: HepG2 cells viability qHTS for Zika virus inhibitors (AID 1347168). The conditions noted are these: Zika counter-screen; series mostly up to 45.9 µM. A digest of the protocol: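 Compounds were tested in concentration series on cells grown in DMEM containing 4% FBS. After 24 to 48 hours, cellular ATP was measured by luminescence with CellTiter Glo.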
(In qHTS, concentration-response curves come from the screen itself.)

A short description of test [2]: Tertiary RLuc qRT-PCR qHTS assay for Zika virus inhibitors (AID 1347169). Further: nearly all actives have a fitted effect of over 55% in size. Further: potency means the concentration at half of the fitted maximal effect. Particulars: infected Vero cells, reporter luminescence, 48-72 h; series mostly up to 45.9 µM. In outline:
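Vero, 1,000 cells/well, o/n 37 C; cpd pinned in DMSO; ZIKV-RLuc Cambodian, MOI 1-2, 48-72 h 37 C; live-cell RLuc substrate, lum read at 1-1.5 h.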

A short description of test [3]: OV-KATE Cancer Cell Toxicity qHTS against the NCATS CANVASS Library (AID 1347345). The conditions noted are these: OV-KATE cells viability, CellTiter-Glo luminescence, 72 h; series mostly up to 76 µM. A digest of the protocol:
(§1)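 Step one: seed 1000 cells per well. Step two: incubate 4 h. Step three: add test compounds in 11 concentrations. Step four: culture 72 h, then add CellTiter-Glo and record luminescence after 15min.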

A short description of test [4]: HPAF-II Cancer Cell Toxicity qHTS against the NCATS CANVASS Library (AID 1347346). Further: nearly all actives have a fitted effect of over 55% in size. The conditions noted are these: HPAF-II viability, CellTiter-Glo ATP luminescence, 72 h; series mostly up to 76 µM. In outline:
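Cytotoxicity in HPAF-II pancreatic cancer cells: 72 h treatment across 11 concentrations, ATP-based CellTiter-Glo luminescence endpoint.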

Test [5] can be described thus: UWB1.289 Cancer Cell Toxicity qHTS against the NCATS CANVASS Library (AID 1347347). Further: nearly all actives have a fitted effect of over 60% in size. The conditions noted are these: UWB1.289 viability, CellTiter-Glo luminescence, 72 h; series mostly up to 76 µM. A digest of the protocol:
as §1

The nature of test [6]: OV-SAHO Cancer Cell Toxicity qHTS against the NCATS CANVASS Library (AID 1347348). Further: nearly all actives have a fitted effect of over 55% in size. The conditions noted are these: OV-SAHO viability, CellTiter-Glo luminescence, 72 h; series mostly up to 76 µM. In outline: as §1
Test [7] is described as follows: Panc-1005 Cancer Cell Toxicity qHTS against the NCATS CANVASS Library (AID 1347349). Further: nearly all actives have a fitted effect of over 60% in size. Particulars: Panc-1005 viability, CellTiter-Glo luminescence, 72 h; series mostly up to 76 µM. In outline: as §1
The nature of test [8]: U-118MG Cancer Cell Toxicity qHTS against the NCATS CANVASS Library (AID 1347351). The conditions noted are these: U-118MG viability, CellTiter-Glo luminescence, 72 h; series mostly up to 76 µM. In outline:
as §1

Test [9] can be described thus: UWB1.289-WTBRCA1 Cancer Cell Toxicity qHTS against the NCATS CANVASS Library (AID 1347354). Particulars: UWB1.289-WTBRCA1 viability, CellTiter-Glo luminescence, 72 h; at 76 µM (top of the series). In outline:
(§2)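 qHTS cytotoxicity: compounds tested in 11 concentrations on 1000 seeded cells per well over 72 h; bortezomib served as control; signal from CellTiter-Glo luminescence.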

Test [10] can be described thus: HEK-293 Cancer Cell Toxicity qHTS against the NCATS CANVASS Library (AID 1347355). Further: nearly all actives have a fitted effect of over 65% in size. The conditions noted are these: HEK-293 viability, CellTiter-Glo luminescence, 72 h; series mostly up to 91.4 µM. In outline:
as §2

Test [11] in a line: HPAF-II 24hr Apoptosis Induction qHTS against the NCATS CANVASS Library (AID 1347356). The conditions noted are these: HPAF-II caspase-3/7 Caspase-Glo luminescence; series mostly up to 91.4 µM. A digest of the protocol: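 Apoptosis induction in HPAF-II pancreatic cancer cells is measured as caspase-3/7 luminescence after a 24-hour exposure to compounds.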
Test [12] in a line: HEK293 18hr Apoptosis Induction qHTS against the NCATS CANVASS Library (AID 1347357). The conditions noted are these: HEK293 caspase-3/7 Caspase-Glo luminescence; series mostly up to 91.4 µM. A digest of the protocol:
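Cells seeded at 500/well in DMEM + 10% FBS. Compounds pinned, 11 concentrations. 18 h, 37 degrees C/5% CO2. Caspase-Glo 3/7 added, 15 min RT dark, luminescence read.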

Test [13] is described as follows: HPAF-II 12hr Apoptosis Induction qHTS against the NCATS CANVASS Library (AID 1347358). The conditions noted are these: HPAF-II caspase-3/7 Caspase-Glo luminescence; series mostly up to 91.4 µM. A digest of the protocol:
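Apoptosis in HPAF-II pancreatic cancer cells is scored as caspase 3/7 luminescence following a 12-hour exposure to an 11-point compound series.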

A short description of test [14]: HEK293 24hr Apoptosis Induction qHTS against the NCATS CANVASS Library (AID 1347359). Particulars: HEK293 caspase-3/7 activation, Caspase-Glo luminescence; series mostly up to 91.4 µM. A digest of the protocol: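 Caspase-3/7 activation measured as luminescence from the DEVD-based Caspase-Glo reagent, 15 min at room temperature, following 24-hour compound treatment of HEK293 cells.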

Test [15] can be described thus: HPAF-II 18hr Apoptosis Induction qHTS against the NCATS CANVASS Library (AID 1347360). Particulars: HPAF-II caspase-3/7 luminescence; series mostly up to 91.4 µM. A digest of the protocol:
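Seed HPAF-II cells at 500/well in DMEM + 10% FBS, pin-transfer compounds, incubate 18 hours at 37 degrees C/5% CO2, add Caspase-Glo 3/7 reagent, wait 15 min, read luminescence.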

A short description of test [16]: HEK293 12hr Apoptosis Induction qHTS against the NCATS CANVASS Library (AID 1347361). Particulars: HEK293 caspase-3/7 Caspase-Glo luminescence; series mostly up to 91.4 µM. In outline:
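Cells are seeded, dosed with an 11-point compound series and incubated 12 hours. Caspase-3/7 activity is detected by luminescent DEVD-substrate reagent after 15 minutes at room temperature.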

Test [17] relates to NAD(P)H diaphorase (Clostridium kluyveri). Put plainly: Diaphorse counterscreen qHTS: Assay Interference Panel against the NCATS CANVASS Library (AID 1347362). The conditions noted are these: Diaphorase enzyme, resazurin to resorufin fluorescence; series mostly up to 114 µM. A digest of the protocol: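 Counterscreen for coupling-enzyme interference: resorufin fluorescence from resazurin/NADH turnover, read after 5 min at room temperature. Compounds were tested over an 11-point series after 15 min dark preincubation with diaphorase in PBS-Tween.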
On the technique in general: The purpose of a counterscreen is to sort out artefacts and off-target activity.

Test [18] concerns the target Luciferin 4-monooxygenase (Photinus pyralis) (UniProt P08659). Put plainly: Firefly luciferase counterscreen qHTS: Assay Interference Panel against the NCATS CANVASS Library (AID 1347363). Particulars: purified firefly luciferase, luminescence inhibition, 5 min; series mostly up to 114 µM. In outline:
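Luminescence inhibition readout: compounds (11-point qHTS) sat 15 min at room temperature with substrate mix (0.013 mM luciferin and ATP), then firefly luciferase was added and signal read 5 min later.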

The nature of test [19]: KB-3-1 Cancer Cell Toxicity qHTS against the NCATS CANVASS Library (AID 1347366). Further: nearly all actives have a fitted effect of over 75% in size. Particulars: KB-3-1 viability, CellTiter-Glo luminescence, 72 h; series mostly up to 91.4 µM. In outline: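 Luminescence from CellTiter-Glo (10 min, room temperature) measured KB-3-1 viability after 72 hr compound exposure at 37C. Cells were seeded at 500/well and tested in an 11-point series.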

Test [20] is described as follows: qHTS for ATAD5 Agonist screened against the NCATS CANVASS Library (AID 1347367).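 Further: luciferase reporter driven by ATAD5 which rises upon DNA damage.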 Particulars: HEK293T ATAD5-luciferase reporter, luminescence, 16 h; series mostly up to 91.4 µM. A digest of the protocol: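 HEK293T-ATAD5 luc reporter; 2000 cells/well; 5hr settle; cpd 11-pt qHTS; 16hr 37C 5% CO2 dark; viability by CellTiter-Fluor (AFC fluorescence); then luciferase luminescence, 30min RT.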

Inconclusive results are not listed. Activity calls are given as the source filed them. The call rests on the fitted dose curve; in most records, active means well fitted curve in the direction sought with a large enough effect; inconclusive means small, poorly fitted or top-dose-only effect, or another doubt; inactive means no such curve, though single readings can be large; an effect the other way counts as inactive or inconclusive.

Sequence of Luciferin 4-monooxygenase (Photinus pyralis) (P08659 whole entry, looked up): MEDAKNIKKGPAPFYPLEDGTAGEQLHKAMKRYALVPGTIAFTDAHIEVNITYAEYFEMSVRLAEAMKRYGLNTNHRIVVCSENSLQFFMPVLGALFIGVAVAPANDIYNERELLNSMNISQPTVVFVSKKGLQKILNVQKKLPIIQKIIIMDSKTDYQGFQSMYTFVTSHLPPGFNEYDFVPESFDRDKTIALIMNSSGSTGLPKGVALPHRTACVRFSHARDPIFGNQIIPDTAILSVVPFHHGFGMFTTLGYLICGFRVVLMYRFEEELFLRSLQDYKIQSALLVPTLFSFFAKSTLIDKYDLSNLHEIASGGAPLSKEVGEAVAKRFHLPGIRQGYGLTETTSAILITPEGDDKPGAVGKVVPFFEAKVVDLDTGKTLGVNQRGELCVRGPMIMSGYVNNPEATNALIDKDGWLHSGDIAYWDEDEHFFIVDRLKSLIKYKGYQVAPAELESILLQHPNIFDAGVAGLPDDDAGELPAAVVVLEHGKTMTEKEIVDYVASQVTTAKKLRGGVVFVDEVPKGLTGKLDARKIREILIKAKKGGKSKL

As for `C[C@]12CC[C@@H]3c4ccc(OC(=O)N(CCCl)CCCl)cc4CC[C@H]3[C@@H]1CC[C@@H]2O`, the result in test [1] was inactive.
For `O=C(Nc1ccc(Br)cc1)c1cc(Br)cc(Br)c1O`, the call in [1] was inactive. Moreover, the Potency in test [2] is 8.29 µM (active).
Consider `NCCc1ccc(O)cc1`, for which the compound was called inactive in test [3], in test [4], in test [5], in test [6], in test [7] and in test [8]. In addition, the call in test [9], in [10], in [11], in [12], in test [13] and in [14] was inactive. Also, the compound was called inactive in test [15], in test [16], in test [17], in test [18], in test [19] and in test [20].
Regarding `O=c1c(C2CC(c3ccc(-c4ccc(Br)cc4)cc3)Cc3ccccc32)c(O)sc2ccccc12` (stereo not drawn), the result in test [1] was inactive.
In the case of `CC(=O)OCC1=C(C(=O)O)N2C(=O)[C@@H](N)[C@H]2SC1`, the Potency result in test [2] is “inactive”.

The values are drawn from PubChem BioAssay (NCATS).
